Results from PubChem BioAssay (Tox21).
Unmarked numbers belong to inactive results. Results filed as inconclusive are left out. Activity calls are given as the source filed them. Calls come from the whole dose curve.

Target: Estrogen receptor (Homo sapiens) (UniProt P03372)
Experiment: qHTS assay to identify small molecule agonists of the estrogen receptor alpha (ER-alpha) signaling pathway in the presence of an antagonist (AID 1259383); note: top concentration of the series differs between compounds; nearly all actives have a fitted effect of over 15% in size
Details: VM7Luc4E2 cells, ERE-luciferase, +ICI-182,780, 22 h; series mostly up to 92.4 µM; activation: at the top concentration
Method in brief: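 Luciferase luminescence (ONE-Glo, 30min at room temperature) measured in VM7Luc4E2 cells after 22hr compound exposure at 15 concentrations, with 10.0nM ICI-182,780 final present; cells express endogenous ER-alpha and carry four EREs upstream of luciferase.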
% is set by controls: 0 for no effect and ±100 for the full control effect.

Sequence of Estrogen receptor (Homo sapiens) (P03372 whole entry, looked up): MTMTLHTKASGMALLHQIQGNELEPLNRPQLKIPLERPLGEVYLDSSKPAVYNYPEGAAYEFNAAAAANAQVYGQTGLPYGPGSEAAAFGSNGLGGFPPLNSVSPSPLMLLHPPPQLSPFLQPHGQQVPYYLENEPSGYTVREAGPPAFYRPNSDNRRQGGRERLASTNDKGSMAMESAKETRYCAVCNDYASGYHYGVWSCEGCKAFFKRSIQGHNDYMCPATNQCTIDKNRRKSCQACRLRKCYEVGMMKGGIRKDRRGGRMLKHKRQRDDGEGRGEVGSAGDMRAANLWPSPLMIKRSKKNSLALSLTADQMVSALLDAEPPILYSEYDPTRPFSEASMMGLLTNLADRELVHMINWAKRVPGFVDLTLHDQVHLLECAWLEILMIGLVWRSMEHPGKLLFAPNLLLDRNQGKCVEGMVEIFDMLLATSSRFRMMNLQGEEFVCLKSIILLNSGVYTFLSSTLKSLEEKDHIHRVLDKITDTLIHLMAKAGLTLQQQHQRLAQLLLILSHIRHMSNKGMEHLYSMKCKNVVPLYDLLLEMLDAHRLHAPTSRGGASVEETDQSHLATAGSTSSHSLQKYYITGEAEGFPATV

Compound | activation
CCO[Si](CCCSSSSCCC[Si](OCC)(OCC)OCC)(OCC)OCC | 1.41%
CCCCN(CCCC)CCC(O)c1cc2c(Cl)cc(Cl)cc2c2cc(C(F)(F)F)ccc12 (stereo unspecified) | 0.0932% [at 42.5 µM]
O=C1NCCN1CCN1CCC(c2cn(-c3ccc(F)cc3)c3ccc(Cl)cc23)CC1 | -0.0321% [at 42.5 µM]
CN(C)c1ccc(N=Nc2ccccc2C(=O)O)cc1 | 8.31%
CCN(CC)CCOc1ccc(C(O)(Cc2ccc(Cl)cc2)c2ccc(C)cc2)cc1 (stereo unspecified) | -1.23% [at 42.5 µM]
N#CSCSc1nc2ccccc2s1 | -1.07%
O=C(Nc1ccc(Cl)c(Cl)c1)c1cc(Cl)cc(Cl)c1O | 1.4%
CC(C)(c1cc(Br)c(OCCO)c(Br)c1)c1cc(Br)c(OCCO)c(Br)c1 | -13.4%
O[C@@H](c1cc(C(F)(F)F)nc2c(C(F)(F)F)cccc12)[C@H]1CCCCN1 | -1.29% [at 42.5 µM]
CCC(C)(C)c1cc(O)c(C(C)(C)CC)cc1O | 0.0855%
CN1CCN(C2Cc3ccccc3Sc3ccc(Cl)cc32)CC1 (stereo unspecified) | -1.26% [at 42.5 µM]
CCCCOc1ccc(C(=O)CCN2CCCCC2)cc1 | 0.0178% [at 42.5 µM]
CCN(CC)CCNc1ccc(CO)c2sc3ccccc3c(=O)c12 | -0.751% [at 42.5 µM]
COc1ccccc1OCCNCC(O)COc1cccc2[nH]c3ccccc3c12 (stereo unspecified) | 0.489% [at 42.5 µM]
CN(C)CCCN1c2ccccc2Sc2ccc(C(F)(F)F)cc21 | 0.45% [at 42.5 µM]
Nc1cc(Cl)c([N+](=O)[O-])cc1O | 4.93%
CCCCCCCCCCOCC(O)CN (stereo unspecified) | 0.485% [at 42.5 µM]
COc1cc(C=C2CCC/C(=C\c3ccc(O)c(OC)c3)C2=O)ccc1O | 0.0524% [at 42.5 µM]

Tested on: not listed separately
Experiment: qHTS assay to identify small molecule agonists or antagonists of the thyroid stimulating hormone receptor (TSHR) signaling pathway - wild type cell line counter screen (AID 1259384)
Details: HEK293 wild type, cAMP HTRF counter-screen, hits give high values; series mostly up to 92.4 µM; cAMP activity change: at the top concentration
Method in brief: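 Wild-type Hek293 cells, 800/well, 18 h at 37C, then compound with Ro20-1724 for 30 min RT. cAMP by HTRF (cAMP-d2/anti-cAMP cryptate), 1 h RT, fluorescence read. 15 concentrations, triplicates.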

Compound | cAMP activity change
CO[C@H]1C=CO[C@@]2(C)Oc3c(C)c(O)c4c(O)c(cc(O)c4c3C2=O)NC(=O)/C(C)=C\C=C/[C@H](C)[C@H](O)[C@@H](C)[C@@H](O)[C@@H](C)[C@H](OC(C)=O)[C@@H]1C | -2.06%
CCCCN(CCCC)CCC(O)c1cc2c(Cl)cc(Cl)cc2c2cc(C(F)(F)F)ccc12 (stereo unspecified) | -3.28% [at 42.5 µM]
O=C1NCCN1CCN1CCC(c2cn(-c3ccc(F)cc3)c3ccc(Cl)cc23)CC1 | 3.24% [at 42.5 µM]
SCCCCCCCCS | 3.87%
CCCCCCCCCC(=O)N(C)C | -0.0139%
CCN(CC)CCOc1ccc(C(O)(Cc2ccc(Cl)cc2)c2ccc(C)cc2)cc1 (stereo unspecified) | 3.5% [at 42.5 µM]
C=CC(=O)OCCOCC(CC)(COCCOC(=O)C=C)COCCOC(=O)C=C | 5.95%
N#CSCSc1nc2ccccc2s1 | -2.17%
CCC(C)c1cc([N+](=O)[O-])cc([N+](=O)[O-])c1OC(=O)OC(C)C (stereo unspecified) | -4.74%
O[C@@H](c1cc(C(F)(F)F)nc2c(C(F)(F)F)cccc12)[C@H]1CCCCN1 | 5.1% [at 42.5 µM]
CCC(C)(C)c1cc(O)c(C(C)(C)CC)cc1O | -2.7%
CN1CCN(C2Cc3ccccc3Sc3ccc(Cl)cc32)CC1 (stereo unspecified) | 7.8% [at 42.5 µM]
Cc1ccc(-n2[nH]c(C)c(N=Nc3cccc(-c4cccc(C(=O)O)c4)c3O)c2=O)cc1C | -5.81% [at 42.5 µM]
CCCCOc1ccc(C(=O)CCN2CCCCC2)cc1 | 2.49% [at 42.5 µM]
CC(=O)OC(OC(C)=O)c1ccc([N+](=O)[O-])o1 | 0.487%
COc1ccccc1OCCNCC(O)COc1cccc2[nH]c3ccccc3c12 (stereo unspecified) | -4.12% [at 42.5 µM]
CN(C)CCCN1c2ccccc2Sc2ccc(C(F)(F)F)cc21 | -3.33% [at 42.5 µM]
COC(=O)C1=C(C)NC(C)=C(C(=O)OCCCN2CCC(c3ccccc3)(c3ccccc3)CC2)C1c1cccc([N+](=O)[O-])c1 (stereo unspecified) | 6.61% [at 42.5 µM]
Oc1ccc(-c2ccc(O)cc2)cc1 | 5.64%
Cc1c(C)n(Cc2ccccc2)c2ccc(C(=O)OCCN(C)C)cc12 | 4.85% [at 42.5 µM]
Cc1cccc(C)c1NC(=O)CN1CCN(CCCC(c2ccc(F)cc2)c2ccc(F)cc2)CC1 | -2.28% [at 42.5 µM]
Nc1cc(Cl)c([N+](=O)[O-])cc1O | -1.9%
CCCCCCCCCCOCC(O)CN (stereo unspecified) | 5.07% [at 42.5 µM]
COc1cc(C=C2CCC/C(=C\c3ccc(O)c(OC)c3)C2=O)ccc1O | -3.23% [at 42.5 µM]
Cc1cc2c(C(C)C)c(O)c(O)c(C=O)c2c(O)c1-c1c(C)cc2c(C(C)C)c(O)c(O)c(C=O)c2c1O | 3.84% [at 42.5 µM]
CC1CCCCN1CCCOC(=O)c1ccc(OC2CCCCC2)cc1 (stereo unspecified) | 4.37% [at 42.5 µM]

Target: Thyrotropin receptor (Homo sapiens) (UniProt P16473)
Experiment: qHTS assay to identify small molecule antagonists of the thyroid stimulating hormone receptor (TSHR) signaling pathway (AID 1259385); note: nearly all actives have a fitted effect of over 20% in size; note: potency is the fitted concentration of half-maximal effect
Details: TSHR-HEK293 cAMP HTRF, TSH-stimulated antagonist mode; series mostly up to 92.4 µM; activity change, negative = inhibition: at the top concentration
Method in brief: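 TSHR-HEK293 cells (800/well) plated 18 h, then compounds with Ro20-1724 and TSH at 1.5 ng/mL final, 30 min at room temperature. cAMP quantified by HTRF (cAMP-d2/anti-cAMP-cryptate, 1 h); 15 concentrations in triplicate.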

Sequence of Thyrotropin receptor (Homo sapiens) (P16473 whole entry, looked up): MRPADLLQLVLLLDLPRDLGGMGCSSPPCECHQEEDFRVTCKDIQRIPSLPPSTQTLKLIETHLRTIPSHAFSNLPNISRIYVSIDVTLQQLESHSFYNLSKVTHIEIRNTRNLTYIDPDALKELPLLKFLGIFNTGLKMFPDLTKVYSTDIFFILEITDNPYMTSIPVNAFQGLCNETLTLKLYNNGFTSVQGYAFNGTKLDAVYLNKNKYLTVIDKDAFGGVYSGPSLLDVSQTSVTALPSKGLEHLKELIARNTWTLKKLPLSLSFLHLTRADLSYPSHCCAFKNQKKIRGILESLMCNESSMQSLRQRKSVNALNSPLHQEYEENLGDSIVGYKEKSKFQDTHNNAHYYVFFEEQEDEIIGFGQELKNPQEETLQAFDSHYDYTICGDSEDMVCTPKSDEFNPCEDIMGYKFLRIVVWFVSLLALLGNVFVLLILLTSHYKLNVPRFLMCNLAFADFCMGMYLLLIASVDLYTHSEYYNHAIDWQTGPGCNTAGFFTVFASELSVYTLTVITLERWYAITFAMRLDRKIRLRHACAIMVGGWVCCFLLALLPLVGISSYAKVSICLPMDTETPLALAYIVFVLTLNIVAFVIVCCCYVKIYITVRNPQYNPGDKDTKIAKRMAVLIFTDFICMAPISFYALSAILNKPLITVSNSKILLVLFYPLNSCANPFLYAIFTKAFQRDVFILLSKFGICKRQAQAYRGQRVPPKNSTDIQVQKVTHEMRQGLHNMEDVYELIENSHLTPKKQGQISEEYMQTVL

Compound | activity change, negative = inhibition | Potency
CO[C@H]1C=CO[C@@]2(C)Oc3c(C)c(O)c4c(O)c(cc(O)c4c3C2=O)NC(=O)/C(C)=C\C=C/[C@H](C)[C@H](O)[C@@H](C)[C@@H](O)[C@@H](C)[C@H](OC(C)=O)[C@@H]1C | -0.661% | –
CCCCN(CCCC)CCC(O)c1cc2c(Cl)cc(Cl)cc2c2cc(C(F)(F)F)ccc12 (stereo unspecified) | 0.734% [at 42.5 µM] | –
O=C1NCCN1CCN1CCC(c2cn(-c3ccc(F)cc3)c3ccc(Cl)cc23)CC1 | – | 29.8 µM (active)
SCCCCCCCCS | -0.389% | –
CCCCCCCCCC(=O)N(C)C | -3.21% | –
CCN(CC)CCOc1ccc(C(O)(Cc2ccc(Cl)cc2)c2ccc(C)cc2)cc1 (stereo unspecified) | – | 29.8 µM (active)
C=CC(=O)OCCOCC(CC)(COCCOC(=O)C=C)COCCOC(=O)C=C | 8.24% | –
CCC(C)c1cc([N+](=O)[O-])cc([N+](=O)[O-])c1OC(=O)OC(C)C (stereo unspecified) | -0.984% | –
Cc1ccc(-n2[nH]c(C)c(N=Nc3cccc(-c4cccc(C(=O)O)c4)c3O)c2=O)cc1C | -1.23% [at 42.5 µM] | –
COc1ccccc1OCCNCC(O)COc1cccc2[nH]c3ccccc3c12 (stereo unspecified) | – | 33.5 µM (active)
CN(C)CCCN1c2ccccc2Sc2ccc(C(F)(F)F)cc21 | – | 29.8 µM (active)
Oc1ccc(-c2ccc(O)cc2)cc1 | 4.67% | –
Cc1c(C)n(Cc2ccccc2)c2ccc(C(=O)OCCN(C)C)cc12 | -11.3% [at 42.5 µM] | –
Nc1cc(Cl)c([N+](=O)[O-])cc1O | -0.23% | –
CCCCCCCCCCOCC(O)CN (stereo unspecified) | -4.52% [at 42.5 µM] | –
Cc1cc2c(C(C)C)c(O)c(O)c(C=O)c2c(O)c1-c1c(C)cc2c(C(C)C)c(O)c(O)c(C=O)c2c1O | -1.56% [at 42.5 µM] | –
CC1CCCCN1CCCOC(=O)c1ccc(OC2CCCCC2)cc1 (stereo unspecified) | -7.02% [at 42.5 µM] | –
